These results are taken from PubChem BioAssay (EPA / NIEHS).

For experiment [1], the target named is mouse Peroxisome Proliferator-activated Receptor gamma (PPARg), Pparg (gene 19016) (UniProt P37238). As to the kind of experiment: ATG_mPPARg_XSP1: Attagene TRANS-FACTORIAL Multi-Species (XSP1) HepG2 Assay for mouse Peroxisome Proliferator-activated Receptor gamma (PPARg) (AID 2283802). Put shortly:
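HepG2 cells transiently transfected with GAL4-UAS reporter units driven by mouse PPARg–GAL4 chimera; 3 nM 6-alpha-fluorotestosterone present. After 24 h dosing, reporter mRNA quantified by RT-PCR, fluorescent labelling and capillary electrophoresis; gain of signal versus DMSO.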

Experiment [2] addresses Nuclear receptor subfamily 1 group I member 2 (Mus musculus) (UniProt O54915). As to the kind of experiment: ATG_mPXR_XSP1: Attagene TRANS-FACTORIAL Multi-Species (XSP1) HepG2 Assay for mouse Pregnane X Receptor (PXR) (AID 2283803). Here is the method:
(§1) ATG_XSP1_multi-species_TRANS is a cell-based, multiplexed assay created by modifying the existing Attagene TRANS-FACTORIAL system to include a panel of nuclear receptors from some or all the following species: human (Homo sapiens), mouse (Mus musculus), frog (Xenopus laevis), zebrafish (Danio rerio), chicken (Gallus gallus), and turtle (Chrysemys picta). The ECOTOX-FACTORIAL format uses HepG2, a human liver cell line, with measurements taken at 24 hours after chemical dosing in a 24-well plate. Xsp1 included 3 nM 6-alpha-fluorotestosterone to partially stimulate the androgen receptor.ATG_mPXR_XSP1 is one of 29 assay components measured or calculated from the ATG_XSP1_multi-species_TRANS assay. It is designed to make measurements of mRNA induction, a form of inducible reporter, as detected with fluorescence intensity signals by Reverse transcription polymerase chain reaction (RT-PCR) and Capillary electrophoresis technology.The assay endpoint ATG_mPXR_XSP1 was analyzed in the positive analysis fitting direction relative to DMSO as the negative control and baseline of activity. Using a type of inducible reporter, measures of mRNA for gain-of-signal activity can be used to understand the reporter gene at the transcription factor-level as they relate to the gene PXR. Furthermore, this assay endpoint can be referred to as a primary readout, because this assay has produced multiple assay endpoints where this one serves a reporter gene function. To generalize the intended target to other relatable targets, this assay endpoint is annotated to the nuclear receptor intended target family, where the subfamily is non-steroidal.
(§2) Human liver HepG2 cells are transiently transfected with multiple reporter transcription units (MRTUs) in 6-well plates using FuGene 6 reagent (Roche; 3 ml FuGene/1 mg DNA). The MRTU constructs are regulated by a cis-regulating element (promoter). […] A major difference between the CIS and TRANS system is that in CIS activities of endogenous TFs are measured, whereas the TRANS assay evaluates changes in activities of exogenous, chimeric NR-Gal4 proteins. […] At the end of 24 hour incubation, total RNA was isolated using TriZol reagent (Invitrogen). The isolated RNA is then reverse-transcribed using oligo(dT) primer and Mo-MLV reverse transcriptase (Invitrogen) with DNAse I (Ambion) treatment for 30 min. The one-tenth of the produced cDNA was amplified by PCR using Taq DNA polymerase (Invitrogen) and two reporter sequence-specific primers. The PCR products were fluorescently labeled by primer extension with 6-arboxyfluorescein (6-FAM) 5'-labeled reporter sequence-specific primer (2 min at 95 C, 20 s at 68 C and 10 min at 72 C) and these products were digested with 5U of HpaI (New England Biolabs) for 2h at 37 C. The fragments were purified using Qiaquick PCR columns (Qiagen), analyzed on an ABI 3130xL genetic analyzer (Applied Biosystems) with peak positions identified by using a set of X-rhodamine (ROX)-labeled MapMarker1000 molecular weight standards (BioVentures). The raw capillary electrophoresis data was processed using Attagraph software (Attagene).

Experiment [3] concerns the target frog Thyroid hormone Receptor alpha (TRa), thra-a (gene 397942) (UniProt P15204). Briefly: ATG_frTRa_XSP1: Attagene TRANS-FACTORIAL Multi-Species (XSP1) HepG2 Assay for frog Thyroid hormone Receptor alpha (TRa) (AID 2283804). The method, boiled down:
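HepG2 cells transiently transfected with frog TRa-GAL4 chimeric reporter units, dosed 24 hr with 3 nM 6-alpha-fluorotestosterone present; reporter mRNA quantified by RT-PCR, fluorescent labelling and capillary electrophoresis, gain of signal versus DMSO.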

Experiment [4] has as its target human Thyroid hormone Receptor alpha (TRa), THRA (gene 7067) (UniProt P10827). As to the kind of experiment: ATG_hTRa_XSP1: Attagene TRANS-FACTORIAL Multi-Species (XSP1) HepG2 Assay for human Thyroid hormone Receptor alpha (TRa) (AID 2283805). Here is the method: as §1, with “receptor.ATG_hTRa_XSP1” for “receptor.ATG_mPXR_XSP1”, “ATG_hTRa_XSP1” for “ATG_mPXR_XSP1”, “TR.” for “PXR.”
as §2

In experiment [5] the test system is turtle Thyroid Hormone Receptor, alpha (TRa), gene 101949057. As to the kind of experiment: ATG_trTRa_XSP1: Attagene TRANS-FACTORIAL Multi-Species (XSP1) HepG2 Assay for turtle Thyroid Hormone Receptor, alpha (TRa) (AID 2283806). As to the method:
as §1, with “receptor.ATG_trTRa_XSP1” for “receptor.ATG_mPXR_XSP1”, “ATG_trTRa_XSP1” for “ATG_mPXR_XSP1”, “TR.” for “PXR.”
as §2

In experiment [6] the target is zebrafish Thyroid Hormone Receptor alpha (TRa), thraa (gene 30670) (UniProt Q98867). Briefly: ATG_zfTRa_XSP1: Attagene TRANS-FACTORIAL Multi-Species (XSP1) HepG2 Assay for zebrafish Thyroid Hormone Receptor alpha (TRa) (AID 2283807). The method, boiled down:
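HepG2 cells transiently transfected with GAL4-UAS reporter units including a zebrafish TRa–Gal4 chimera, dosed 24 h with 3 nM 6-alpha-fluorotestosterone present. Reporter mRNA quantified by RT-PCR and capillary electrophoresis; gain versus DMSO.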

Experiment [7] has as its target human Thyroid hormone Receptor beta (TRb), THRB (gene 7068) (UniProt P10828). Briefly: ATG_hTRb_XSP1: Attagene TRANS-FACTORIAL Multi-Species (XSP1) HepG2 Assay for human Thyroid hormone Receptor beta (TRb) (AID 2283808). Put shortly:
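HepG2 cells transiently transfected with reporter units driving GAL4-UAS reporters for chimeric NR-Gal4 proteins; 24 h chemical exposure with 3 nM 6-alpha-fluorotestosterone present. Reporter mRNA quantified by RT-PCR and capillary electrophoresis, gain of signal versus DMSO.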

For experiment [8], the target named is zebrafish Thyroid Hormone Receptor beta (TRb), thrb (gene 30607) (UniProt Q9PVE4). Briefly: ATG_zfTRb_XSP1: Attagene TRANS-FACTORIAL Multi-Species (XSP1) HepG2 Assay for zebrafish Thyroid Hormone Receptor beta (TRb) (AID 2283809). Put shortly:
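HepG2 cells transiently transfected with multiplexed GAL4-UAS reporter units expressing chimeric zebrafish TRb–Gal4. Dosed 24 h with 3 nM 6-alpha-fluorotestosterone present; reporter mRNA measured by RT-PCR, HpaI digestion and capillary electrophoresis; gain of signal versus DMSO.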

Experiment [9] is described as follows: ATG_XTT_Cytotoxicity_XSP1: Cytotoxicity Assessment in the Attagene TRANS-FACTORIAL Multi-Species (XSP1) HepG2 Assay (AID 2283810). Put shortly:
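XTT viability readout taken at 24 hours post-dosing in HepG2 liver cells co-treated with 3 nM 6-alpha-fluorotestosterone. Signal loss relative to DMSO controls reflects cytotoxicity.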

The nature of experiment [10]: ATG_M_06_XSP2: Attagene TRANS-FACTORIAL Multi-Species (XSP2) HepG2 Assay for M06 Transcription Factor (Internal Marker) (AID 2283811).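 Further: internal background marker reporter mRNA measured by RT-PCR and capillary electrophoresis; hits are increases in signal above the DMSO baseline.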 Put shortly:
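HepG2, multiplexed reporter transfection; 24 h dosing; AR stimulated with 3 nM 6-alpha-fluorotestosterone + 1.5 nM norgestrel; RNA → RT-PCR → 6-FAM primer extension → HpaI → CE. Positive direction vs DMSO.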

Each structure is given as a SMILES string. Inconclusive results are not listed. Activity calls are given as the source filed them. How the source made its calls: active means hit-call score of the fitted dose curve at least 0.9, where 1 is the maximum; inconclusive means response in the unintended direction; inactive means score below 0.9.

Sequence of mouse Peroxisome Proliferator-activated Receptor gamma (PPARg), Pparg (gene 19016) (P37238 whole entry, looked up, the tested form may be a part): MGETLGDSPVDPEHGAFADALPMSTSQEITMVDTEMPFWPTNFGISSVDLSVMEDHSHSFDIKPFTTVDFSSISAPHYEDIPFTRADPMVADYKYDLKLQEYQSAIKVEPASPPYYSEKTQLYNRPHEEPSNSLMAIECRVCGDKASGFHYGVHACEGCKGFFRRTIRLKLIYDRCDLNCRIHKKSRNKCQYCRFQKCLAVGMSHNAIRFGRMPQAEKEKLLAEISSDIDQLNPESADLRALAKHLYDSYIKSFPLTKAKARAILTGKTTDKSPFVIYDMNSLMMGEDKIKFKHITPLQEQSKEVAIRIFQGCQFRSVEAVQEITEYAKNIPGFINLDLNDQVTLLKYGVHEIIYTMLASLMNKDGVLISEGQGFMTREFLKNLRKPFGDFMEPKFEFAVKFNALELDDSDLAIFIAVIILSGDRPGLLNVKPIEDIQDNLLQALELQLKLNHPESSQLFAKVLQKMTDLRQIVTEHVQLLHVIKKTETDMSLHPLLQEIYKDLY
Sequence of Nuclear receptor subfamily 1 group I member 2 (Mus musculus) (O54915 whole entry, looked up): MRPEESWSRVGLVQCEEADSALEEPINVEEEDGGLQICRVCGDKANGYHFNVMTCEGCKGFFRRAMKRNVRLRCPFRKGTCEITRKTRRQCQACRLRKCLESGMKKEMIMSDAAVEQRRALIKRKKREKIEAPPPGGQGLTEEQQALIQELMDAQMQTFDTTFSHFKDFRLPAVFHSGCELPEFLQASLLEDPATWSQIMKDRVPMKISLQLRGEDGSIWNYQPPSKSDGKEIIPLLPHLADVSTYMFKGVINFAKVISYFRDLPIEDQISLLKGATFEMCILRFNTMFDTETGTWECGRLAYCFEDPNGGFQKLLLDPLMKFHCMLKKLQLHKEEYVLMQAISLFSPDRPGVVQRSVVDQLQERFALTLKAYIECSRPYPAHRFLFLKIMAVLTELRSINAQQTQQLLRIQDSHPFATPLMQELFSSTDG
Sequence of frog Thyroid hormone Receptor alpha (TRa), thra-a (gene 397942) (P15204 whole entry, looked up, the tested form may be a part): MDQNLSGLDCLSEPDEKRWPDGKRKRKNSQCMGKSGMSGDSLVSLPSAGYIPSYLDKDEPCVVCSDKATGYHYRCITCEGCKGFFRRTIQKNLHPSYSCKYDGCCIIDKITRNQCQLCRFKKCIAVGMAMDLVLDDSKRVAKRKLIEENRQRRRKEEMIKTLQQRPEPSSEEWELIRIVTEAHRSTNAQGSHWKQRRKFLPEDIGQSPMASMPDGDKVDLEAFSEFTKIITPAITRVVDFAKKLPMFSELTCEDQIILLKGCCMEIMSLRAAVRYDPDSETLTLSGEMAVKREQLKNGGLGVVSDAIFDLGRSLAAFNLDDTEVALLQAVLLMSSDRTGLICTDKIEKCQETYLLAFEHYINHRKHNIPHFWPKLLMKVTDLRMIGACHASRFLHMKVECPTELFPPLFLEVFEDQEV
Sequence of zebrafish Thyroid Hormone Receptor alpha (TRa), thraa (gene 30670) (Q98867 whole entry, looked up, the tested form may be a part): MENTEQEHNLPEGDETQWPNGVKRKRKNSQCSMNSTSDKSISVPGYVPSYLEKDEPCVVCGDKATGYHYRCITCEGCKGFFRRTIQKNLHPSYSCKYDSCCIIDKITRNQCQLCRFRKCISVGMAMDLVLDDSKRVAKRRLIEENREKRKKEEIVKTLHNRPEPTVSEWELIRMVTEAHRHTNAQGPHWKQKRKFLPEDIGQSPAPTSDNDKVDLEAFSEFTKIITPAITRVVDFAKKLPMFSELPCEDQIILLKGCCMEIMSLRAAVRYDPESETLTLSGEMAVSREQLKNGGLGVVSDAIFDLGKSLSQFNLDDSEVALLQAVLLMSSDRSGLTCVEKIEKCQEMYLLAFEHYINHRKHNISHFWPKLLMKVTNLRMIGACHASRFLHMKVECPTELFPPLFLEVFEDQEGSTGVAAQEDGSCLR
Sequence of human Thyroid hormone Receptor beta (TRb), THRB (gene 7068) (P10828 whole entry, looked up, the tested form may be a part): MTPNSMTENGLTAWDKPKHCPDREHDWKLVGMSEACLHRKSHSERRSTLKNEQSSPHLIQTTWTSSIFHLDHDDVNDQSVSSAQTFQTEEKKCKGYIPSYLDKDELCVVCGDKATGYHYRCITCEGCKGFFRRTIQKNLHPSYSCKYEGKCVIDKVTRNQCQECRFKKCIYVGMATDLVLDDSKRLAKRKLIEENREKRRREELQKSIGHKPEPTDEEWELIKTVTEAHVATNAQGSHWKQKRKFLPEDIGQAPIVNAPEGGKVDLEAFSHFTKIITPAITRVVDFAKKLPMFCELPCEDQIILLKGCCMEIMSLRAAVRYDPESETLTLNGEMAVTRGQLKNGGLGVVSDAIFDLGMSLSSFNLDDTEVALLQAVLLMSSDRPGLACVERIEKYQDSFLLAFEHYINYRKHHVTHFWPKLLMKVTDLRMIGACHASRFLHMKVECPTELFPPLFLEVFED
Sequence of zebrafish Thyroid Hormone Receptor beta (TRb), thrb (gene 30607) (Q9PVE4 whole entry, looked up, the tested form may be a part): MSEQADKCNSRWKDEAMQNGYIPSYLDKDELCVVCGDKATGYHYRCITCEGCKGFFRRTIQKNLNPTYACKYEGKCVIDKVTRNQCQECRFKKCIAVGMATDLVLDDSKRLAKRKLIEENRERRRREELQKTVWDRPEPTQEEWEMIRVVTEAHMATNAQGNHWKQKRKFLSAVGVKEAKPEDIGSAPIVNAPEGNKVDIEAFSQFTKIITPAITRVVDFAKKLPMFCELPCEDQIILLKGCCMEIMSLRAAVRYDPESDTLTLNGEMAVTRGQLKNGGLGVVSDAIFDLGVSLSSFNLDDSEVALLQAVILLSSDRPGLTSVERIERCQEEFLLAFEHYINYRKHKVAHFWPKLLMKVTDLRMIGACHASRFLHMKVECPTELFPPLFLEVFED
Sequence of human Thyroid hormone Receptor alpha (TRa), THRA (gene 7067) (P10827 whole entry, looked up): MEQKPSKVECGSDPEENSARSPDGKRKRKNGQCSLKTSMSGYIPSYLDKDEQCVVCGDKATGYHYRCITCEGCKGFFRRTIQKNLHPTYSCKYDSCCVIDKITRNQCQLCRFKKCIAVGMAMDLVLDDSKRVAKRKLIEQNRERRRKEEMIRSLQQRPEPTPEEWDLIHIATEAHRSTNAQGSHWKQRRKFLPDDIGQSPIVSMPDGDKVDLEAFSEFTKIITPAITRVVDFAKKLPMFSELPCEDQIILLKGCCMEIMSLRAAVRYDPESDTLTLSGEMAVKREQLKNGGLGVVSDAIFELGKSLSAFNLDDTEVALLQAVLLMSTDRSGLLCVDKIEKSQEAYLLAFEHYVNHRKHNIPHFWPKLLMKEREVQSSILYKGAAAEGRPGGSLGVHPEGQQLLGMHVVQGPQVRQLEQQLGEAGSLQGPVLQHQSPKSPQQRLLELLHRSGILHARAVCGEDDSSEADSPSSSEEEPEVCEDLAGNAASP

With `Oc1ccc(Cl)cc1Cc1ccccc1`, the AC50 in experiment [1] is 10.1 µM (active). For the same compound, the compound was classed as inactive in experiment [2], in experiment [3], in experiment [4], in experiment [5], in experiment [6] and in [7]. Moreover, the outcome in [8], in experiment [9] and in experiment [10] was inactive.
Regarding `COP(=S)(OC)Oc1ccc(SC)c(C)c1`, the AC50 is 41.5 µM (active) in [1] and 8.91 µM (active) in experiment [2]. Besides, the outcome in experiment [4], in experiment [5], in [6], in [7], in experiment [8] and in [9] was inactive. Moreover, in experiment [10], the result was inactive.
With `O=S1OCC2C(CO1)C1(Cl)C(Cl)=C(Cl)C2(Cl)C1(Cl)Cl` (centres undefined), the result in [1], in experiment [4], in experiment [5], in experiment [6], in experiment [7] and in experiment [8] was inactive. In addition, the compound was classed as inactive in experiment [9] and in [10]. Besides, the AC50 in experiment [2] was 0.512 µM (active).
Regarding `CC(C)(C)C(O)/C(=C\c1ccc(Cl)cc1Cl)n1cncn1` (centres undefined), the compound was called inactive in experiment [10].
`CCCN(CCOc1c(Cl)cc(Cl)cc1Cl)C(=O)n1ccnc1`: the AC50 in [1] was 15.8 µM (active); in [2], 0.11 µM (active); in [9], 100 µM (active). The result in [4], in experiment [5], in experiment [6], in [7] and in [10] was inactive.
On to `CCOCN(C(=O)CCl)c1c(C)cccc1CC`, for which the AC50 in experiment [1] is 1.89 µM (active); in [2], 4 µM (active). Further, the outcome in [9] was inactive.
Consider `O=C(O)C(F)(F)C(F)(F)C(F)(F)C(F)(F)C(F)(F)C(F)(F)C(F)(F)F`, for which the outcome in [10] was inactive.
`CC1(C)C(C=C(Cl)Cl)C1C(=O)OC(C#N)c1ccc(F)c(Oc2ccccc2)c1` (centres undefined): the values for the AC50 in experiment [1] and in experiment [2] were 9.66 µM (active) and 0.436 µM (active), respectively. In addition, the compound was classed as inactive in experiment [3], in [4], in experiment [5], in experiment [6], in experiment [7] and in experiment [8]. Moreover, in [9], the outcome was inactive.
With `O=S(=O)(O)C(F)(F)C(F)(F)C(F)(F)C(F)(F)C(F)(F)C(F)(F)C(F)(F)C(F)(F)F`, the AC50 in [1] was 73.1 µM (active); in experiment [2], 57.9 µM (active); in experiment [6], 140 µM (active); in experiment [9], 154 µM (active). The outcome in experiment [8] and in experiment [10] was inactive.
On to `CCCN(CCC)c1c([N+](=O)[O-])cc(C(F)(F)F)cc1[N+](=O)[O-]`, for which the values for the AC50 in experiment [1] and in experiment [2] were 35.1 µM (active) and 2.85 µM (active), respectively. Further, the result in [5], in experiment [6], in [7], in experiment [8], in experiment [9] and in experiment [10] was inactive.
As to `Oc1cc(Cl)ccc1Oc1ccc(Cl)cc1Cl`, the AC50 in [1] is 11.1 µM (active); in [2], 14.4 µM (active); in [4], 7.06 µM (active); in [5] it was 11.1 µM (active); in experiment [6] it was 14 µM (active); in experiment [9], 100 µM (active). Further, the compound was called inactive in experiment [3], in experiment [7], in experiment [8] and in experiment [10].
